Test results published in PubChem BioAssay AID1159580 (chemical genetic matrix, 2015).
The whole screen tested about 5,500 compounds, of which about 2,000 (36%) were called active. Roughly 18% stayed inconclusive and do not appear here. No stated cut-off is given here; in the data, active means normalized growth mostly below about 0.91 (no sharp cut-off); inconclusive means no clear call, values can overlap the other calls; inactive means mostly above about 0.92. Some of the results follow.

Assay: chemical genetic growth profiling, strain panel (AID 1159580);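 further: tested at 20 µM; growth read once vehicle control cultures reached saturation at 30 °C; 1 = growth at the plate median or of vehicle wells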
Settings: S. cerevisiae deletion strains, growth OD

Measured: normalized growth

CC1CCN=C(N)S1 (centres undefined)
inactive: locus YAL013W, strain DEP1, stronger effect = lower value 0.997 | locus YAL040C, strain CLN3, stronger effect = lower value 0.98 | locus YER002W, strain NOP16, stronger effect = lower value 1 | locus YNL153C, strain GIM3, stronger effect = lower value 0.947 | locus YNL175C, strain NOP13, stronger effect = lower value 0.991 | locus YNL197C, strain WHI3, stronger effect = lower value 0.99 | locus YNL224C, strain SQS1, stronger effect = lower value 1.02 | locus YOR083W, strain WHI5 (second series), stronger effect = lower value 0.962 | locus YPL241C, strain CIN2, stronger effect = lower value 0.978
